A selection: hits, their analogues and other compounds. The true share with any hit is near 21%.
HCV inhibitor = qHTS Assay for Inhibitors of Hepatitis C Virus (HCV). Potency, µM (doses to about 41.8 µM), most hits filed as inhibitors. AID 651820, 2012. hit rate 3.4% among 340,000. Huh7.5.1 HCVcc-Cre infection, luciferase reporter, 44 h
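Seed cells (1,000/well) for 4 h; treat with compound and infect with HCVcc-Cre, moi about 0.5. Incubate 44 h, then detect luciferase activity.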
CHX counter = Cycloheximide Counterscreen for Small Molecule Inhibitors of Shiga Toxin; hit rate 12% among 300,000; cell reporter, cycloheximide protein synthesis inhibition counterscreen; max response, %; in the data active means max response mostly above about 13%, no sharp cut-off; inactive means mostly below about 14%; further: read at 38.3 µM for the half of the compounds with a filed dose
AMA1-RON2 inh = qHTS for Inhibitors of AMA1-RON; Towards Development of Antimalarial Drug Lead: Primary Screen | hit rate 0.2% among 360,000 | AID 720542, 2013 | Plasmodium falciparum AMA1 (3D7) - RON2 peptide interaction | Potency, µM (series often up to 58.2 µM), actives largely listed as inhibitors | AlphaScreen AMA1-biotinylated RON2 peptide binding; further: nearly all actives have a fitted effect of over 45% in size
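AMA1 (3D7) with his tag at 25 nM final met compounds first, then biotinylated RON2 peptide at 25 nM; detection used donor plus acceptor beads, 10 µg/mL apiece, read by AlphaScreen after 30 min at room temperature.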
Pf growth 48h = Primary qHTS for delayed death inhibitors of the malarial parasite plastid, 48 hour incubation; P. falciparum luciferase growth in erythrocytes, 48 h; hit rate 5.9% among 310,000; AID 504832, 2011; Potency, µM (top dose mostly 28.7 µM), most hits filed as inhibitors
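Compounds are pin-transferred into medium, infected erythrocytes (2% hematocrit, 0.1% parasitemia final) are added, and plates sit one parasite generation at 37 C in 5% CO2. Detection reagent is then added and luminescence measured.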
Shiga toxin inh = A qHTS for Small Molecule Inhibitors of Shiga Toxin | hit rate 9.2% among 290,000 | Vero cells, Shiga toxin protein synthesis inhibition reporter | inhibition, % at 38.7 µM | AID 2315, 2010; in the data active means inhibition mostly above about 28%, no sharp cut-off; inactive means mostly below about 43%
Pf growth 96h = Primary qHTS for delayed death inhibitors of the malarial parasite plastid, 96 hour incubation; P. falciparum luciferase reporter growth, 96 h; Potency, µM (doses to about 28.7 µM), actives largely listed as inhibitors; hit rate 6.9% among 320,000; AID 504834, 2011
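P. falciparum expressing integrated firefly luciferase grown in erythrocytes (2% hematocrit, 0.05% parasitemia final) with compounds for 96 hours at 37 C, 5% CO2. Growth inhibition read as loss of luminescence after adding luciferase detection reagent.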
Numbers stand for hits; - = inactive; ? = inconclusive; . = not tested or not shown; ! = not active in a repeat; [ ] = dose if it differs, or a comment. Unless noted, the call rests on the fitted dose curve; in most records, active means well fitted curve in the direction sought with a large enough effect; inconclusive means small, poorly fitted or top-dose-only effect, or another doubt; inactive means no such curve, though single readings can be large; an effect the other way counts as inactive or inconclusive.

SMILES | HCV inhibitor | CHX counter | AMA1-RON2 inh | Pf growth 48h | Shiga toxin inh | Pf growth 96h
CC(=O)Nc1cccc(-c2csc(Nc3ccc(Cl)cn3)n2)c1 | 11µM | 46 | - | - | 146 | -
C[C@@H]1CN([C@H](C)CO)C(=O)CCCn2cc(nn2)CO[C@H]1CN(C)C(=O)c1ccc2ccn(C)c2c1 | . | . | - | . | . | .
COc1ccc(/C=C2\SC(=N)N(c3ccc(F)cc3)C2=O)cc1OC | ? | - | - | ? | - | -
Cc1cnc(C(=O)O)cn1 | . | . | . | - | . | -
COC(=O)c1cc2c(ccn2-c2ccc(F)cc2)n1Cc1ccc(OC)cc1 | ? | 46.9 | ? | ? | 53.9 | ?
CCSc1nc(N)c2c3c(sc2n1)CN(C)CC3 | - | - | . | ? | - | ?
O=C(NN=Cc1ccc2c(c1)OCO2)NN=Cc1ccc2c(c1)OCO2 | - | . | - | . | . | .
Cc1nnc(SC(C)C(=O)NC2CCCCC2C)s1 (configuration not stated) | - | . | - | - | . | -
CC(C)NC(=O)Nc1nnc([C@@H]2C[C@H](O)[C@@H](CO)O2)s1 | . | . | - | . | . | .
CC(C)CN(C(=O)CN(C)C(=O)Cc1c(F)cccc1Cl)c1c(N)n(CC(C)C)c(=O)[nH]c1=O | . | . | - | . | . | .
CC(=O)c1ccc(N2CCN(C(=O)CCS(=O)(=O)c3ccc4c(c3)NC(=O)CS4)CC2)cc1 | - | 44 | - | ? | 55 | ?
COC(=O)C1=C(c2cccc(OCc3ccccc3)c2)C[C@@H]2CC[C@H]1N2C(=O)NCc1ccc(OC)c(OC)c1 | ? | . | - | ? | . | ?
C/C(CC(=O)Nc1ccc(N(C)C)cc1)=N\NC(=O)c1ccc([N+](=O)[O-])cc1 | - | 18 | - | - | - | -
COC(=O)C1=C(c2ccc(OC)c(OC)c2)C[C@@H]2CC[C@H]1N2C(=O)NCc1cccc2ccccc12 | - | . | - | 0.52µM | . | 0.23µM
COc1ccc(NC(=O)c2cnn(-c3ccccc3)c2C)cc1 | - | 36 | - | - | . | -
Clc1cccc(N2CCN(CCCN3CCN(c4ccccc4)CC3)CC2)c1 | 11µM | . | - | . | . | .
O=C1S/C(=C\C=C\c2ccco2)C(=O)N1c1ccccc1 | - | 38 | ? | - | 59 | -
Cc1ccc(N(Cc2ccc(C(=O)NCCSc3ccccn3)cc2)S(C)(=O)=O)cc1C | - | - | - | ? | - | 0.738µM
CN(C)c1ccc(NC(=O)c2ccc(Cn3cc([N+](=O)[O-])cn3)cc2)cc1 | ? | 50 | - | - | 108 | -
CCOC(=O)c1c(C)n(C)c2ccc(OC)c(NC(=O)CN3CCN(C(=O)c4ccco4)CC3)c12 | - | - | - | 5.2µM | - | ?
Cc1cccc(S(=O)(=O)NC(=O)C2(C)CCN2C(=O)c2cccc(F)c2)c1 (configuration not stated) | . | . | - | . | . | .
CC(=O)Nc1ccc(NC(=O)/C=C/c2ccccc2)cc1 | - | 24.9 | - | ? | 33.4 | -
O=C(CCNS(=O)(=O)c1cccc2nsnc12)Nc1ccc2c(c1)OCCO2 | - | 24 | - | - | - | .
CCOC(=O)CCCCCC(=O)Nc1ccc2c(c1)C(=O)N([C@@H](C)CO)C[C@@H](C)[C@H](CN(C)S(=O)(=O)c1cccs1)OCCCC[C@H](C)O2 | . | . | - | . | . | .
CC1CC(C)CN(C(=O)COC(=O)c2ccc([N+](=O)[O-])o2)C1 (configuration not stated) | - | . | - | - | . | -
SMILES | HCV inhibitor | CHX counter | AMA1-RON2 inh | Pf growth 48h | Shiga toxin inh | Pf growth 96h
CCCCn1c(N)c(N(CC(C)C)C(=O)COC(=O)Cc2c(C)nc3ccccc3c2C)c(=O)[nH]c1=O | - | - | - | ? | - | ?
CCOc1ccccc1OCC(=O)Nc1ccc2[nH]c(=O)[nH]c2c1 | 13µM | . | - | - | . | -
Cc1ccsc1C(=O)OCC(=O)Nc1sccc1C(N)=O | ? | 42 | - | - | 65 | -
O=C(Nc1ccc(Cl)cc1)c1cc2c(cc1O)[nH]c1ccccc12 | ? | - | - | 10µM | - | ?
CNS(=O)(=O)c1ccc2nc(NC(=O)c3ccc(N4C(=O)CCC4=O)cc3)sc2c1 | - | - | - | ? | - | 3.7µM
O=c1[nH]c(SCCOc2ccccc2F)nc2ccccc12 | - | 33.1 | - | - | 60.5 | ?
COc1cc(Cl)ccc1OCc1cc(C(=O)N2CCN(C3CCCCC3)CC2)no1 | . | . | - | . | . | .
COc1ccc(CN2CCn3ncc(C(=O)Nc4ccccc4)c3C2=O)cc1 | - | 32 | - | - | 52 | ?
CC1(C(=O)Nc2ccc3[nH]ncc3c2)CCN1C(=O)Cc1ccc(-c2ccccc2)cc1 (configuration not stated) | . | . | - | . | . | .
COC(=O)C1=C(c2cccc(OCc3ccccc3)c2)C[C@@H]2CC[C@H]1N2C(=O)NCc1ccc([N+](=O)[O-])cc1 | ? | . | - | 12µM | . | ?
CCc1nnc(NC(=O)c2ccc(N3C(=O)CCC3=O)cc2)s1 | ? | 16 | - | - | - | -
COC(=O)[C@@]12C[C@@H](CC(=O)N3CCN(C(=O)c4ccco4)CC3)C(=O)N(CCc3ccc(OC)c(OC)c3)C1=CCC(C)(C)C2 | . | . | - | . | . | .
CCC(CC)C(C(=O)NCc1ccccc1)N1CCN(CCN2CCOCC2)CC1 (configuration not stated) | . | . | - | . | . | .
COc1ccc(OCc2cc(C(=O)N3CCC(OC)CC3)no2)c2ccccc12 | - | 41 | - | - | 126 | -
C(#Cc1ccccc1)CN1CCN(c2ccccn2)CC1 | - | 24.7 | - | - | - | ?
CSc1cccc(CN2CCN(CCC(C)C)C(CCO)C2)c1 (configuration not stated) | - | - | - | - | - | ?
COC(=O)c1sccc1NC(=O)c1ccc(Br)o1 | ? | - | - | - | - | -
C=CCSc1nc(N)c2c3c(sc2n1)CN(C)CC3 | ? | 21 | - | ? | - | 2.1µM
Cc1nc(Nc2ccccc2)sc1C | - | 46 | - | ? | 71 | ?
Cc1nc(NC(=O)c2csc3ccccc23)sc1C | - | 39 | - | - | 123 | .
CC(=O)Nc1ccc(C(=O)N2CCCC(c3cc(C(=O)NCc4ccc(F)cc4)no3)C2)cc1 (configuration not stated) | . | . | - | . | . | .
CCOc1cc2nc3c4ccccc4n(C)c3nc2cc1OCC | - | - | - | - | - | -
O=C(CSc1ncccn1)N/N=C/c1ccc(OC2CSC2)cc1 | - | - | - | - | - | -
COc1ccc(Cl)c2c1[nH]c1nc(SCc3cccnc3)nnc12 | - | - | - | - | - | -
O=C(NCc1ccc2c(c1)OCO2)c1ccc(COc2cc(Cl)ccc2Cl)o1 | ? | - | - | . | - | 6.6µM
CN(CC(=O)NCC(=O)Nc1ccc(F)cc1)C1CCS(=O)(=O)C1 (configuration not stated) | - | . | - | - | . | -
Nc1sc(-c2ccccc2)cc1C(=O)N/N=C/c1ccc(Cl)cc1 | - | - | - | - | 34.0 | -
Cc1oc(C(C)(C)C)cc1C(=O)NCc1ccc2c(c1)OCO2 | - | - | - | - | - | -
O=C(Nc1cnn(Cc2c(Cl)cccc2Cl)c1)c1ccc([N+](=O)[O-])cc1 | ? | 53 | - | ? | 87 | 13µM
C[C@@H]1COC(=O)[C@@H](NC(=O)OCC2c3ccccc3-c3ccccc32)C/C=C\C[C@@H](CC(=O)N(CCO)Cc2ccccc2)C(=O)N1 | ? | . | - | . | . | .
